Data from the supplement of paper PMC12067093, “Discovery and optimisation of a covalent ligand for TRIM25 and its application to targeted protein ubiquitination” (Chemical Science, 2025).
Targets with the largest changes are over-represented here; the source holds about 21,000 in all.

Compound: Cc1cc(ccc1-c1ccccc1)C(=O)N1CCCN(CC1)C(=O)CCl [compound 10]
Test: probe-labelled cysteine peptide fold change vs DMSO (competition) (log2 fold change); higher = less target engagement (more negative = stronger competition)
Settings: THP-1, incubation time: 4 h
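Note: competitive profiling in live THP-1 cells: cysteine peptides tagged with an iodoacetamide desthiobiotin (IA-DTB) probe, intensity after compound treatment relative to DMSO-treated cells.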

Chain of UniProt P28715 (P28715 whole entry): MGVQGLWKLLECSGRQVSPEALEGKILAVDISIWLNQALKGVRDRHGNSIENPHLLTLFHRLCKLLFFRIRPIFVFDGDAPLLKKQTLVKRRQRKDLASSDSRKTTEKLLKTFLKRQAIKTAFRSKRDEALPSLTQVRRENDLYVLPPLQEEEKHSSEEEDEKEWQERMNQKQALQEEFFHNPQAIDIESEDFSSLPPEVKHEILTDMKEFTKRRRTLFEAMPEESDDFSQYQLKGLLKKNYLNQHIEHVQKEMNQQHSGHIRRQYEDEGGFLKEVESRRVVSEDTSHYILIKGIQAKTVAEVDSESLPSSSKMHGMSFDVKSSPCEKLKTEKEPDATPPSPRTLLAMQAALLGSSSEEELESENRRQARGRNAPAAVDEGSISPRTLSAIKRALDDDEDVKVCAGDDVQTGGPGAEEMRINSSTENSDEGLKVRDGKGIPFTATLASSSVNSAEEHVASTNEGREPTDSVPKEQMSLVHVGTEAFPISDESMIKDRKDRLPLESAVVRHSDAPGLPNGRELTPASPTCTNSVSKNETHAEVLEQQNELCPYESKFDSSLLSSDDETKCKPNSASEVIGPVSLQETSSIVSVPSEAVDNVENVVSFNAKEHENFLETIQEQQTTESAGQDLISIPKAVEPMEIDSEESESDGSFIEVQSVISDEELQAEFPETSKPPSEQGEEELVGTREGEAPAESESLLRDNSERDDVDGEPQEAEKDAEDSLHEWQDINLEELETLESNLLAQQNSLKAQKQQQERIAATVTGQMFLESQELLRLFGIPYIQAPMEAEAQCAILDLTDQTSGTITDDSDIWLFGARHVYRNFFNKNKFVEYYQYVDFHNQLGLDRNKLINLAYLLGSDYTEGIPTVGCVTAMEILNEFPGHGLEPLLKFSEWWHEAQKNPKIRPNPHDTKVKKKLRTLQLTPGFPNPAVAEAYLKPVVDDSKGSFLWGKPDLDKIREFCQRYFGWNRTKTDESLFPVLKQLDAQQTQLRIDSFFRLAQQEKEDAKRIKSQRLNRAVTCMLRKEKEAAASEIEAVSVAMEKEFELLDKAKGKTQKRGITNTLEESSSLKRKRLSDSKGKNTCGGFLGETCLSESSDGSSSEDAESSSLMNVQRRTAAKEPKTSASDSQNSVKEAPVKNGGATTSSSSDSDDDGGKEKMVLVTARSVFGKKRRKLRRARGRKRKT
Chain of UniProt Q6P2E9 (Q6P2E9 whole entry, looked up): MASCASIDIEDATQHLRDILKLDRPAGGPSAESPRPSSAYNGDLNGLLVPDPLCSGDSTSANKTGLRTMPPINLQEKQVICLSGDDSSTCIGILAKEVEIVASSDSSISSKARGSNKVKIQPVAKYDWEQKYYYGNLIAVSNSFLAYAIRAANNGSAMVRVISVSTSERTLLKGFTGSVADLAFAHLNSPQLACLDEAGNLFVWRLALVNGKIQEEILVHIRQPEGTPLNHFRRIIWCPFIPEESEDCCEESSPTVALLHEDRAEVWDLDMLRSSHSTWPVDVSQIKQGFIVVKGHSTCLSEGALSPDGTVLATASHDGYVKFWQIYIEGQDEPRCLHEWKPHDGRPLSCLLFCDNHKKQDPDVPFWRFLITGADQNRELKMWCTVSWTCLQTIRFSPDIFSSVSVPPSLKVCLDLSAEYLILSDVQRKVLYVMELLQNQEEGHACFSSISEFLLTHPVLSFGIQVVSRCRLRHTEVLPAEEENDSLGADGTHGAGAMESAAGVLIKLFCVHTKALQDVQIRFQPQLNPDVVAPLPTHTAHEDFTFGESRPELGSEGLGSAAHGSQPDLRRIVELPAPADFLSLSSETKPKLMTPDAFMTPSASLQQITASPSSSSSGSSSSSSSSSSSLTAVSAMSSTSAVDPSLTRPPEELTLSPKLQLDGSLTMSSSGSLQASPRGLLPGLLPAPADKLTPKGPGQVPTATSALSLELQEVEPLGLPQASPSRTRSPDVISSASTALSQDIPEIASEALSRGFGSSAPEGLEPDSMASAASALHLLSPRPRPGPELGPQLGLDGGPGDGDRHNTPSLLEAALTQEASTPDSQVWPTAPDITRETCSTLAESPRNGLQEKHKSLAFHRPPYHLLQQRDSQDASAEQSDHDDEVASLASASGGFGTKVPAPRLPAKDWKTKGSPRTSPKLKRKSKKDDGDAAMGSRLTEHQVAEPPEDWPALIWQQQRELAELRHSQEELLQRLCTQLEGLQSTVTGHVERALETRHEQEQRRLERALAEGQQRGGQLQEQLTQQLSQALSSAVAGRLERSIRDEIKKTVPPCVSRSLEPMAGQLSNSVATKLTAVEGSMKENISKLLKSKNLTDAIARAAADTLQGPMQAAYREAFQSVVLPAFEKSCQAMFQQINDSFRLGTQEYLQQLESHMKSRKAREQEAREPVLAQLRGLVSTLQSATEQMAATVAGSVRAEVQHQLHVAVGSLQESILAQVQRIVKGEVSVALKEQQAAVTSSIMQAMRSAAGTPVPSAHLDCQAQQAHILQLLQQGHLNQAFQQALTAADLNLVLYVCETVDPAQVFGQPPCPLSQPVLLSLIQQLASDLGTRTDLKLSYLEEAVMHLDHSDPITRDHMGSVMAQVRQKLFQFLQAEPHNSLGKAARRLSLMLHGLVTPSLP
Chain of UniProt Q9H2P9 (Q9H2P9 whole entry, looked up): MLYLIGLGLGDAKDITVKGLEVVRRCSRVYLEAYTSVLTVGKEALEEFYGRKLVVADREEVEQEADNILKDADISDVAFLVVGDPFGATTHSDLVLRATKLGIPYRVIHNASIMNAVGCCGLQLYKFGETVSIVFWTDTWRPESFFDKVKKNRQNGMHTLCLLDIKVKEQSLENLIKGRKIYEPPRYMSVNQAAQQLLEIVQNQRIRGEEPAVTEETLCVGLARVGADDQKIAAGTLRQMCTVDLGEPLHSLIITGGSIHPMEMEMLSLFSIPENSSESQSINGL
Chain of UniProt Q96EB1 (Q96EB1 whole entry, looked up): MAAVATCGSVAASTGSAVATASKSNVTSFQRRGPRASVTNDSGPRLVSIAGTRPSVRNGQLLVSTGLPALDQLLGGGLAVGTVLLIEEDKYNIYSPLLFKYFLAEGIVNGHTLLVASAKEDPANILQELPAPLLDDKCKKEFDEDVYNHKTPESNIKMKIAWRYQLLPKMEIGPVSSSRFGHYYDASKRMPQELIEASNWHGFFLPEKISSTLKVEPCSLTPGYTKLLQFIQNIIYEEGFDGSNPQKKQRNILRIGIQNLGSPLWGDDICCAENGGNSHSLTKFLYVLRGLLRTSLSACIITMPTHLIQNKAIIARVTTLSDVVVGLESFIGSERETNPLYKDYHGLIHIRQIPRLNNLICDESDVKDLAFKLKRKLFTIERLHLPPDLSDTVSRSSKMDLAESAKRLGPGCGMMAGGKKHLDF
Chain of UniProt Q5HYJ3 (Q5HYJ3 whole entry, looked up): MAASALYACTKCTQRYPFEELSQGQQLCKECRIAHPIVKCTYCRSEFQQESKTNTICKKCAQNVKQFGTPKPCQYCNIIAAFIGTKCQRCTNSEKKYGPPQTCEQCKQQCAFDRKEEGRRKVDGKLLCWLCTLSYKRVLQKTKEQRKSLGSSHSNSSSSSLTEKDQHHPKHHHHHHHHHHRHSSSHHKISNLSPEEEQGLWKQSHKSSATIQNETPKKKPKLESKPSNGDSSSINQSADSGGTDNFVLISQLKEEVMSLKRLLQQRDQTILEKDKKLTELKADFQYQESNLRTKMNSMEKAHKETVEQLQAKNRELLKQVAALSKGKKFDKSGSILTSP
Chain of UniProt Q15910 (Q15910 whole entry, looked up): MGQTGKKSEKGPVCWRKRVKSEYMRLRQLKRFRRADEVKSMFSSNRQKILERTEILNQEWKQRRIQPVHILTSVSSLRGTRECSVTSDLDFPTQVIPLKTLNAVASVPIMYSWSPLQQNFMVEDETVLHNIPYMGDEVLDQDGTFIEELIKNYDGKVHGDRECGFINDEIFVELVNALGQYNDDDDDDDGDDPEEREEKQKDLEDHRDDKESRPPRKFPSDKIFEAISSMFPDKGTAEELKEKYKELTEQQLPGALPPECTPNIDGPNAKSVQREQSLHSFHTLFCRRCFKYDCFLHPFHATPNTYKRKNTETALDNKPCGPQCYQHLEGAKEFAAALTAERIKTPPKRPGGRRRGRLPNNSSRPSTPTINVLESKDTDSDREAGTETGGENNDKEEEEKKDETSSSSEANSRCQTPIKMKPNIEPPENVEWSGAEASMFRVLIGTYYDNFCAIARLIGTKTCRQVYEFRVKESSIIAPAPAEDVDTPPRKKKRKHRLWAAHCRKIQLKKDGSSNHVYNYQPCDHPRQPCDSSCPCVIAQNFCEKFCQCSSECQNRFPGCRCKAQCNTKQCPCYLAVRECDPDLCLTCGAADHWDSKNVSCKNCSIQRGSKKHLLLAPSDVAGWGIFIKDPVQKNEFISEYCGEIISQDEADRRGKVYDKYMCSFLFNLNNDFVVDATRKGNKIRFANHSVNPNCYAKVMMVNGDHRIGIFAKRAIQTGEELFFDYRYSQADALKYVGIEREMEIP
Chain of UniProt P05198 (P05198 whole entry, looked up): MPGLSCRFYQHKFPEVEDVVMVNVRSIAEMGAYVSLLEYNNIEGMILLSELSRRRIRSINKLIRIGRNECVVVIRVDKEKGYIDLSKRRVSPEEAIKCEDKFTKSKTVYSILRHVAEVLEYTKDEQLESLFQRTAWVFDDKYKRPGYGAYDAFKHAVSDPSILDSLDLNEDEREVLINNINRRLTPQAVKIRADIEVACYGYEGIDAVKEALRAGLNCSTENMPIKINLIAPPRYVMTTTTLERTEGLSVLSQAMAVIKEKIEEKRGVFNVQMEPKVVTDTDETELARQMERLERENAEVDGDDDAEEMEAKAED
Chain of UniProt Q15717 (Q15717 whole entry, looked up): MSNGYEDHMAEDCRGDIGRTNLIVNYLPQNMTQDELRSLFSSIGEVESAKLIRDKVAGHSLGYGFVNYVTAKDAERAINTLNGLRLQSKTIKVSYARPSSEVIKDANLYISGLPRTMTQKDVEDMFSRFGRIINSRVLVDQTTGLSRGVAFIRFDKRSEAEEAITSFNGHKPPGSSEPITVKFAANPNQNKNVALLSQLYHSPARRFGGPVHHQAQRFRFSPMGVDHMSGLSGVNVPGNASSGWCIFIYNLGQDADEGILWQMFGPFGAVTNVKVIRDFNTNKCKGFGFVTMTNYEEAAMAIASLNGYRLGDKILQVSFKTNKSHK

Target	probe-labelled cysteine peptide fold change (10 µM)	probe-labelled cysteine peptide fold change (50 µM)
EPRS_P07814_92+105_LSSCDSFTSTINELNHCLSLR (UniProt P07814)	0.0532	-0.00186
FDX1_P10109_152+155_LGCQICLTK (UniProt P10109)	-0.319	-0.896
FBXO22_Q8NEZ5_7_MEPVGCCGECR (UniProt Q8NEZ5)	-0.235	1.31
EXOSC2_Q13868_259_MMLYDTSILYCYEASLPHQIK (UniProt Q13868)	0.341	0.254
EEF1A2_Q05639_411_SGDAAIVEMVPGKPMCVESFSQYPPLGR (UniProt Q05639)	-0.261	-0.239
ELAVL1_Q15717_13_SNGYEDHMAEDCR (UniProt Q15717)	0.863	1.62
DSTN_P60981_163_LGGSLIVAFEGCPV (UniProt P60981)	-0.192	-0.173
FANCI_Q9NVI1_650_LEACILTQGDK (UniProt Q9NVI1)	-0.0611	-0.113
EPRS_P07814_1076_KLGVENCYFPMFVSQSALEK (UniProt P07814)	0.288	0.373
EDC4_Q6P2E9_976_LCTQLEGLQSTVTGHVER (UniProt Q6P2E9)	-0.0211	0.299
EXOSC1_Q9Y3B2_40_HGYIFSSLAGCLMK (UniProt Q9Y3B2)	0.118	-0.0583
EIF2S1_P05198_98_VSPEEAIKCEDK (UniProt P05198)	-0.267	-1.12
FAM208A_Q9UK61_318_HVCPYAVVSFTYK (UniProt Q9UK61)	-0.201	-0.698
EZH2_Q15910_260_ELTEQQLPGALPPECTPNIDGPNAK (UniProt Q15910)	-0.164	0.256
EEF1B2_P24534_191_LQIQCVVEDDK<|>EEF1D_P29692_247_LQIQCVVEDDK (UniProt P29692+P24534)	0.179	0.387
ERMP1_Q7Z2K6_737_AHCEENAPLCGFPWYLPVHFLIR (UniProt Q7Z2K6)	-0.0124	0.222
EIF2S3_P41091_96+101_LDDPSCPRPECYR (UniProt P41091)	-0.389	-0.339
DYNC1H1_Q14204_2712_IQFVGACNPPTDPGRKPLSHR (UniProt Q14204)	-0.0552	0.27

Target	probe-labelled cysteine peptide fold change (10 µM)	probe-labelled cysteine peptide fold change (50 µM)
ELP1_O95163_23_DIQGPGNPQCFSLR (UniProt O95163)	0.145	-0.213
FAM120B_Q96EK7_547_LEALMCTNPEIK (UniProt Q96EK7)	-0.253	0.187
EEF1A1_P68104_31_CGGIDKR<|>EEF1A2_Q5VTE0_31_CGGIDKR (UniProt Q5VTE0+P68104)	-1.04	-1.79
ERCC5_P28715_550_NETHAEVLEQQNELCPYESK (UniProt P28715)	-0.452	-0.364
EML2_O95834_110_CLAIHPDMVTIATGQVAGTTK (UniProt O95834)	-0.0841	0.0588
FAM208A_Q9UK61_149_ACLVHNELLEK (UniProt Q9UK61)	-0.2	-1.18
EHMT1_Q9H9B1_1111_LLPEFNMAEPPLIFECNHACSCWR (UniProt Q9H9B1)	0.0188	-0.282
ELP4_Q96EB1_361_LNNLICDESDVK (UniProt Q96EB1)	-0.0288	0.12
FAM76B_Q5HYJ3_73_PCQYCNIIAAFIGTK (UniProt Q5HYJ3)	-0.188	0.0361
EFNB1_P98172_89+101_LYLVRPEQAAACSTVLDPNVLVTCNRPEQEIR (UniProt P98172)	-0.388	-0.49
ERCC3_P19447_342_SGVIVLPCGAGK (UniProt P19447)	-0.235	-1.63
FCHSD2_O94868_200_SECNSK (UniProt O94868)	-0.126	-0.158
DTX3L_Q8TDB6_219_DSCISPSEPETK (UniProt Q8TDB6)	-0.446	-0.672
FAM120A_Q9NZB2_919_VAAASGHCGAFSGSDSSR (UniProt Q9NZB2)	-0.383	-0.344
DOCK10_Q96BY6_1310_TDNCEK (UniProt Q96BY6)	-0.105	-0.108
ETHE1_O95571_170_TDFQQGCAK (UniProt O95571)	-0.118	-1.3
DPH5_Q9H2P9_120_VIHNASIMNAVGCCGLQLYK (UniProt Q9H2P9)	0.0911	0.264
DSCR3_O14972_219+221_VETCGCAEGYAR (UniProt O14972)	-0.345	-2.51
